Results published in the supplement of paper PMC6555819.

Columns and labels:
Assay in all cases: PBM binding z-score (relative to random genomic background probes); higher = stronger binding; sequences stand for … in GC…GCGATTGACAGCGTAGAATGAAGG
[1] = system: RARb homodimer (NR concentration 270 nM)
In short: (§1)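 For binding z-scores, the reference was random background probes on custom Agilent 4×180K protein-binding microarrays. These arrays were incubated 1 h with ligand-free nuclear receptor dimers in PBS pH 7.4, 2% milk, 0.02% Triton X-100, 1 mM DTT, 0.2 mg/mL BSA and 0.4 mg/ml salmon testes DNA. Fluorescence was scanned after antibody detection of each partner (one per run) and regression-normalized.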

[2] = system: RARg:RXRa (NR concentration 270 nM, RXRa partner concentration 90 nM)
In short: as §1

[3] = system: RARg homodimer (NR concentration 270 nM)
In short: as §1

[4] = system: RXRa DBDmut IVT, anti-RXR (DBD mutation: RXRa K156A/R161A, NR concentration 90 nM)
In short: as §1

[5] = system: RXRa homodimer (NR concentration 180 nM)
In short: as §1

[6] = system: THRa:RXRa (NR concentration 90 nM, RXRa partner concentration 90 nM)
In short: as §1

[7] = system: THRa homodimer (NR concentration 90 nM)
In short: as §1

[8] = system: VDR:RXRa (NR concentration 270 nM, RXRa partner concentration 90 nM)
In short: as §1

[9] = system: VDR homodimer (NR concentration 270 nM)
In short: as §1

| Sequence | PBM binding z-score [1] | PBM binding z-score [2] | PBM binding z-score [3] | PBM binding z-score [4] | PBM binding z-score [5] | PBM binding z-score [6] | PBM binding z-score [7] | PBM binding z-score [8] | PBM binding z-score [9] |
| --- | --- | --- | --- | --- | --- | --- | --- | --- | --- |
| TCTTGTAGATCCAGCAGGTTAAGAAAGCCTGAGT | -0.0215 | -0.196 | -0.399 | 0.513 | 0.171 | 0.192 | -0.236 | 0.306 | -0.224 |
| TCATATAGGTAACAGGTGAAAGTCGGTGTGGTAA | 1.03 | 0.519 | 0.556 | 1.41 | 1.11 | 0.822 | 0.292 | 0.96 | 0.21 |
| TCTAGTTGGTCATAGGTCACACACTCGAAATGCG | 3.67 | 4.2 | 3.58 | 1.63 | 4.58 | 2.68 | 1.47 | 3.19 | 1.63 |
| AGAATGAGGTTATACCTAGATCAGGGAAGAAAGT | 0.483 | 1.75 | 1.14 | 1.51 | 2.12 | 2.05 | 0.418 | 1.11 | 0.345 |
| CCAGACATGTGAAAGGTAACTCAGTCTGGTACGC | 0.0662 | 0.308 | 0.362 | 0.289 | 0.767 | 0.162 | -0.146 | 0.207 | 0.204 |
| CCGACTGGGGCAAAGGTTACCATACTCAGTACGA | 2.22 | 3.52 | 1.78 | 0.712 | 3.67 | 1.78 | -0.211 | 1.68 | -0.204 |
| CGAACCAGGGCATGAGTTGATAGCAAATGCCGAT | 0.207 | 0.644 | 0.753 | 0.293 | 0.492 | 0.518 | -0.382 | 0.253 | 0.429 |
| TTACCAAGGTGATCTGAGGTCGTTGATCCAACTC | 1.63 | 0.881 | 0.757 | 0.903 | 1.37 | 4.77 | 2.67 | 4.13 | 2.96 |
| GCGACTGGGGCAAAGCAGGTTACCTTAAGGTTGG | 0.957 | 0.509 | 0.229 | -0.0758 | 0.238 | 3.21 | 1.82 | 0.0193 | -0.116 |
| CCTTACGGGTCACGAGGTTATAGCACGACGAGCG | 4.07 | 6.25 | 5.47 | 1.53 | 6.87 | 3.69 | 1.09 | 5.23 | 2.03 |
| CGTCCAAGGTCAGAGAGGTAAGTGAATGCCGAGT | 3.27 | 4.7 | 5.39 | 2.67 | 3.85 | 3.5 | 1.8 | 4.27 | 1.71 |
| CCTGCTATGTCATGGTCAGCTAATCTACAGTATG | 0.419 | 0.518 | 0.62 | 0.877 | 0.209 | -0.0552 | -0.368 | -0.0549 | -0.566 |
| CAACCAAGGTGAACAAGGTCGTTGATTACTATTC | 2.25 | 1.9 | 1.64 | 1.49 | 2.07 | 3.44 | 2.06 | 5.89 | 2.59 |
| ATCGAAAGGTCGTGAGGTGAGCATACAGAAAGGC | 3.19 | 4.58 | 4.26 | 1.12 | 5.3 | 3.45 | 1.68 | 3.19 | 0.917 |
| GCTATTAGTTGAAAGGGAAACCGAATGATTCTCG | -0.448 | -0.0918 | 0.0889 | 0.797 | -0.215 | -0.127 | -0.399 | 0.00748 | 0.461 |
| CTCGAAAGGTCGTGCCCAGGTGAGTATACCAAAC | 2.89 | 5.31 | 3.78 | 1.72 | 5.09 | 3.87 | 0.947 | 3.33 | 1.31 |
| CGTCCAAGGTCAAAGGGCAGTGAAGAGATGACGG | 4.39 | 6.57 | 6.29 | 3.46 | 7.24 | 4.14 | 1.86 | 4.65 | 2.28 |
| TAGCCTAGGTCATTCAGGGGCCAGTATCGAAAGC | 3.55 | 5.82 | 4.73 | 1.96 | 3.05 | 3.47 | 0.885 | 2.97 | 1.48 |
| CAAACTAGGCCACAGAGGTCAAAGTCCGTGCGTA | 4.87 | 5.71 | 4.91 | 2.16 | 6.16 | 3.95 | 1.62 | 6.29 | 4.03 |
| TCTATTAGTTGATTAAGGCAACCGAAACAGCGGA | -0.49 | 0.163 | 0.201 | 1.35 | 0.349 | 0.746 | 0.601 | 0.578 | 0.261 |
| TAGCCTAGGTCATTGGTCCAGTATAGTACGCATC | 2.86 | 3.61 | 3.82 | 1.98 | 2.74 | 2.84 | 1.47 | 2.55 | 1.51 |
| CAGCCTAGGTCGGGGCCAGTATAGGAGGAACGTT | 0.941 | 0.359 | 0.842 | -0.52 | -0.0745 | 0.171 | -0.524 | -0.53 | -0.348 |
| GCTAGCAGGCCTTTTGGGTCACTCAATGACGGGC | 1.39 | 0.621 | 0.516 | -0.579 | 0.552 | 2.11 | 0.611 | -0.0926 | -0.536 |
| AATACAGGGTCATCGTAGGACAGAGTACGCACAG | 3.3 | 5.62 | 5.18 | 3.38 | 6.61 | 4.82 | 1.71 | 5.5 | 4.11 |
| ACAGACACGTGAGTGAAGGTAACTCAGCTGGACG | -0.372 | -0.114 | 0.0531 | -0.182 | 0.149 | -0.478 | -0.846 | -0.481 | -0.417 |
| TCTAGCAGGCCTGAGGGTCACTCAAGAGGTACGG | 2.52 | 2.29 | 1.53 | 0.198 | 2.59 | 1.75 | -0.278 | 1.9 | 0.36 |
